Screens (PubChem BioAssay)
Compounds with a hit are over-represented: about 11% of the library has one in this group of screens.
AmpC inh no detg: inhibitors of E. coli AmpC beta-lactamase without detergent | AmpC nitrocefin hydrolysis, absorbance 480 nm, 0.0001% Triton | AID 485341 | actives 0.52% (n = 330,000) | Potency, µM (series often up to 57.1 µM), without a hit: top-dose activity change, negative = inhibition, hits mostly inhibitors;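 note: plate controls were no compound for no effect and no enzyme for full effect; nearly all actives have a fitted effect of over 20% in size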
Target sequence (P00811 whole entry, looked up): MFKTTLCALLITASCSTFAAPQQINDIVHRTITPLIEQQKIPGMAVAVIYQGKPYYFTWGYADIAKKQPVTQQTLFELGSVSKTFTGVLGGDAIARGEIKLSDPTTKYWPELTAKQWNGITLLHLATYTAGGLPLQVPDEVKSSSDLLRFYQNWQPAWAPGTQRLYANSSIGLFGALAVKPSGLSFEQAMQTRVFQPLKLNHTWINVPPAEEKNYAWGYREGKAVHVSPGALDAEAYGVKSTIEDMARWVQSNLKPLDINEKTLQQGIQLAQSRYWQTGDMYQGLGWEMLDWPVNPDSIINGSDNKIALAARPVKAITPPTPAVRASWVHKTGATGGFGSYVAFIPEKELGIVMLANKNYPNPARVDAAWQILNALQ
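AmpC (5.3 nM in the dispensed reagent) in 20 mM phosphate pH 7.0 with 0.01% (detergent screen) or 0.0001% Triton X-100 was preincubated with compounds for 15 min at room temperature. Nitrocefin was then added from an 800 uM solution, and hydrolysis was followed at 480 nm.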
Pf growth 96h: P. falciparum growth inhibition at 96 hours; P. falciparum luciferase reporter growth, 96 h; Potency, µM (top dose mostly 28.7 µM), inactives show at the highest dose activity change, negative = inhibition, actives largely listed as inhibitors; actives 6.9% (n = 320,000); AID 504834
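Readout is luminescence from an integrated firefly luciferase in P. falciparum. Red cells, 2% hematocrit and 0.05% parasitemia final, were cultured with compound through two parasite generations (96 hours) at 37 C, 5% CO2.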
HCV inh: HCV inhibition. Potency, µM (titrated, usually from 41.8 µM), for inactives: top-dose activity change, negative = inhibition, usual class: inhibitors. actives 3.4% (n = 340,000). Huh7.5.1 HCVcc-Cre infection, luciferase reporter, 44 h
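Cells (1,000/well) were plated 4 h before compound, then infected with HCVcc-Cre virus (~0.5 moi). After 44 h further culture, infection was read as luciferase luminescence following a 15 min substrate incubation at room temperature.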
AMA1-RON2 inh: inhibitors of Plasmodium falciparum AMA1-RON2 interaction; AlphaScreen AMA1-biotinylated RON2 peptide binding; Potency, µM (top dose mostly 58.2 µM), inactives show top-dose activity change, negative = inhibition, actives largely listed as inhibitors; actives 0.2% (n = 360,000); AID 720542;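 note: 0% = vehicle wells and -100% = peptide control; nearly all actives have a fitted effect of over 45% in size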
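AMA1 (3D7) with his tag at 25 nM final met compounds first, then biotinylated RON2 peptide at 25 nM; detection used donor plus acceptor beads, 10 µg/mL apiece, read by AlphaScreen after 30 min at room temperature.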
Pf growth 48h: P. falciparum growth inhibition at 48 hours (one generation). P. falciparum luciferase growth in erythrocytes, 48 h. Potency, µM (doses to about 28.7 µM), for the others: top-dose activity change, negative = inhibition, most hits filed as inhibitors. actives 5.9% (n = 310,000). AID 504832
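Erythrocytes infected with P. falciparum carrying an integrated firefly luciferase reporter (2% hematocrit, 0.1% parasitemia final) were exposed to compounds in RPMI 1640 with 0.5% Albumax at 37 C, 5% CO2. Growth inhibition was scored as reduced luminescence.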
AmpC inh detg: inhibitors of E. coli AmpC beta-lactamase with detergent | P00811 | AmpC hydrolysis of nitrocefin, absorbance 480 nm, 0.01% Triton | Potency, µM (series often up to 114 µM), inactives show at the highest dose activity change, negative = inhibition, most hits filed as inhibitors | actives 0.041% (n = 370,000) | AID 485294;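 note: 0% = no-compound wells and -100% = no-enzyme wells; nearly all actives have a fitted effect of over 25% in size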
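20 mM phosphate pH 7.0 + 0.01% (detergent screen) or 0.0001% Triton X-100; 5.3 nM AmpC reagent; cpd preinc 15 min RT; nitrocefin (800 uM stock) to start; A480 q20 s × 4 min; Activity was normalised to no-enzyme and no-compound control wells.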
Starred values were filed as active, the others as inactive; ? = inconclusive; . = no result given; [ ] = remark or other dose. Calls come from the whole dose curve; as a rule, active = well fitted curve in the direction sought with a large enough effect; inconclusive = small, poorly fitted or top-dose-only effect, or another doubt; inactive = no such curve, though single readings can be large; an effect the other way counts as inactive or inconclusive. Unless noted, % is set by controls: 0 for no effect and ±100 for the full control effect; potency is the fitted concentration of half-maximal effect.

SMILES | AmpC inh no detg | Pf growth 96h | HCV inh | AMA1-RON2 inh | Pf growth 48h | AmpC inh detg
O=C(Nc1cccc(NC(=O)c2ccc(-c3ccc(Br)cc3)o2)c1)c1ccccc1 | -45.9% | 43.1% | -14.0% | -3.8% | . | -4.9%
Fc1ccc(-[n+]2nc(Nc3ccccc3)sc2-c2c3ccccc3cc3ccccc23)cc1 | -7.2% | ? | -7.6%[8.37 µM] | ? | ? | 4.2%
O=S(=O)(c1ccc(NC(=S)N/N=C/c2ccc(Oc3ccccc3)cc2)cc1)N1CCOCC1 | -37.2% | 2.7% | -15.5% | 13.7% | 18.3% | 4.1%
CCC(C(=O)Nc1ccc(C)c(Cl)c1)n1c(=O)c(-c2ccccc2NC(C)=O)nc2ccccc21 (stereo not drawn) | . | . | . | . | . | 30.8%
COc1ccc(CCN2CCC(Nc3nc4ccccc4n3Cc3ccc(F)cc3)CC2)cc1 | 88.0% | 0.738µM* | 15.8µM* | -21.5% | 0.522µM* | -7.0%
Cc1ccc(CNc2nc(-c3cccnc3)nc3ccccc23)cc1 | -19.7% | ? | ? | -12.3% | 6.57µM* | -7.8%
CCc1c(C)sc2c1CCN(C(=O)Nc1ccc(F)c(Cl)c1)C2c1ccc(F)cc1 (stereo not drawn) | . | . | . | . | . | 18.3%
CCOc1ccc(S(=O)(=O)n2nc(C)c(S(=O)(=O)N3CCCCCC3)c2C)cc1 | . | . | . | . | . | -5.5%
CCOc1ccc(NC(=O)Cn2nnc(C(=O)Nc3ccc(OCC)cc3)c2N)cc1 | . | . | . | . | . | 4.6%
CC(C)Oc1ccccc1C1CC(=O)Nc2cc3c(cc21)OCO3 (stereo not drawn) | -30.6% | . | 11.2µM* | -23.2% | ? | 5.9%
CC1Sc2ccc(S(=O)(=O)NCc3ccccc3)cc2NC1=O (stereo not drawn) | -38.5% | 13.1µM* | -3.7% | -5.4% | -1.8% | 0.5%
CC(=O)c1cn(CC(=O)Nc2ccccc2F)c2ccccc12 | -10.8% | 252.1% | 11.2µM* | 14.2% | -14.5% | -14.9%
Cc1c(C)n(C)c2ccc(C(=O)N3CCN(c4ccccn4)CC3)cc12 | 25.1% | 6.8% | ? | -19.9% | 10.4µM* | -7.2%
COCCN(CCOC)S(=O)(=O)c1ccc(C(=O)Nc2nnc(C3CC3)o2)cc1 | -1.3% | . | -1.7% | -11.3% | -10.8% | -12.9%
CCN(CC)C(=O)[C@H]1CC(CC(=O)NCc2cccc(C(F)(F)F)c2)C(=O)N2CCc3c([nH]c4ccccc34)[C@]12C (stereo partly drawn) | 331.3% | . | 12.6µM* | -20.3% | . | .
Cc1ccc(CN(C(=O)c2ccc([N+](=O)[O-])cc2)c2ccccn2)cc1 | . | . | . | . | . | 12.7%
CCN(CC)CCn1c(=N)n(CC(=O)c2ccc(Br)s2)c2ccccc21 | 62.3% | 1.85µM* | -87.7% | -17.6% | 1.85µM* | -5.0%
NC1=NC[C@H](Cc2ccc(O)cc2)N1CCc1cccc(F)c1 | -16.0% | 2.33µM* | -4.0% | 3.6% | 13.1µM* | 4.2%
COc1ccc(-c2nc3sc(CCNC(=O)C(=O)Nc4cccc(NC(C)=O)c4)c(C)n3n2)cc1 | . | . | . | . | . | 2.8%
COc1ccc(CCNC(=O)c2cnn(-c3cccc(C)c3)c2C2CCN(C(=O)OC(C)(C)C)CC2)cc1OC | . | . | . | . | . | -6.1%
COc1cc(C(C(=O)NC2CCCC2)N(C(=O)c2snc(C(N)=O)c2N)c2ccccc2)cc(OC)c1OC (stereo not drawn) | 118.4% | 8.28µM* | -9.6% | 0.9% | ? | 4.1%
Cc1ccc(-n2nnnc2CNC(=O)C(C)C)cc1C | . | . | . | . | . | 23.0%
OCCN1CCN(CCCN2c3ccccc3C=Cc3ccccc32)CC1 | . | 6.01µM* | . | . | 6.75µM* | .
COc1cc(OC)c(NC(=O)c2c3c(nc4ccccc24)C(=O)N(C2CCCCC2)C3)cc1Cl | . | . | . | . | . | -3.0%
Cc1ccc(N2CCOCC2)c2c1C(=O)c1ccccc1C2=O | 120.5% | ? | ? | 14.1µM* | ? | 2.5%
SMILES | AmpC inh no detg | Pf growth 96h | HCV inh | AMA1-RON2 inh | Pf growth 48h | AmpC inh detg
COc1ccc(/C=C/C(=O)CC(O)(c2ccccc2)C(F)(F)F)cc1 (stereo not drawn) | -22.4% | ? | -11.6% | -11.6% | 13.1µM* | -8.7%
CN1C(=O)N(CC(=O)N2CCN(S(=O)(=O)/C=C/c3ccccc3)CC2)C(=O)C12CCCCC2 | 147.3% | -14.3% | -6.4% | 2.7% | ? | -2.1%
CCOC(=O)c1sc2nc(CC(=O)OC)nc(NCC(=O)OC)c2c1C | 41.1% | 0.8% | -22.4% | -1.8% | ? | 0.4%
CCn1cc(/C=C(\NC(=O)c2ccccc2Cl)C(=O)NCCCn2ccnc2)c2ccccc21 | . | . | . | . | . | -9.1%
COc1ccc2[nH]c(S(=O)Cc3ncc(C)c(OC)c3C)nc2n1 (stereo not drawn) | . | 8.49µM* | . | . | 9.53µM* | .
O=C(c1ccccc1)c1nn(-c2ccccc2)c(=O)cc1C(F)(F)F | -1.2% | 0.0% | ? | -5.1% | 90.8% | -2.4%
Cc1ccc(-n2c(=O)c3oc4ccccc4c3n(Cc3cccc(F)c3)c2=O)cc1C | . | . | . | . | . | -2.2%
O=S(=O)(Nc1ccc(Br)cn1)c1ccc2ccccc2c1 | 7.08µM* | 20.0% | 8.1% | 0.6% | 20.1% | -9.1%
Nc1ncnc(Sc2ccc(Cl)cc2)c1[N+](=O)[O-] | -4.9% | 25.1% | -11.9% | 5.2% | ? | 8.0%
Cc1ccc(C)c(-c2cc(C(=O)Nc3cccnc3)c3ccccc3n2)c1 | 9.3% | 2.08µM* | . | -11.8% | 11.7µM* | -0.1%
